This passage reports growth results from PubChem BioAssay (NCI).

Assay in all cases: NCI-60 one-dose screen, 48 h (100 = growth as untreated, 0 = no growth, -100 = all killed)
In test [1] the test system is NCI-H23 lung. The settings on record: 10 µM unless noted.
Test [2] relates to NCI-H226 lung. Conditions: 10 µM unless noted.
The subject of test [3] is NCI-H322M lung. The settings on record: 10 µM unless noted.
Test [4] relates to HOP-62 NSCLC. Conditions: 10 µM unless noted.
Test [5] deals with NCI-H460 lung. The settings on record: 10 µM unless noted.
The test system of test [6] is HOP-92 NSCLC. Conditions: 10 µM unless noted.
Test [7] relates to NCI-H522 lung. The settings on record: 10 µM unless noted.
Test [8] deals with A549/ATCC NSCLC. The settings on record: 10 µM unless noted.
Test [9] has as its system 786-0 renal. The settings on record: 10 µM unless noted.
The test system of test [10] is COLO 205 colon. The settings on record: 10 µM unless noted.
The test system of test [11] is DU-145 prostate. The settings on record: 10 µM unless noted.
The test system of test [12] is MALME-3M melanoma. The settings on record: 10 µM unless noted.
Test [13] concerns MDA-MB-231 breast. The settings on record: 10 µM unless noted.
Test [14] relates to RXF 393 renal. The settings on record: 10 µM unless noted.
For test [15], the system named is SF-268 CNS. Conditions: 10 µM unless noted.
The test system of test [16] is SF-295 CNS. Conditions: 10 µM unless noted.
In test [17] the test system is SF-539 CNS. Conditions: 10 µM unless noted.
Test [18] has as its system UACC-257 melanoma. Conditions: 10 µM.
Test [19] concerns M14 melanoma. Conditions: 10 µM unless noted.

Molecules are shown by their SMILES. The panel holds about 83,000 compounds, 20% with a hit somewhere; the sample as a whole holds those more often.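 Results are percent growth after 48 hours of single-concentration exposure. 100 means growth as in untreated cells, lower positive values show inhibition; negative values down to -100 show cell death.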 Unmarked numbers belong to inactive results. The source made the active and inactive calls. How the source made its calls: active means growth percent below 10; inactive means the rest.

`CC1OC(O[C@@H]2[C@H](O)C(CO)OC(O[C@H]3COC(O[C@H]4CC[C@]5(C)[C@H]6CC[C@]78OC[C@@]9(CCC(C)(C)C[C@H]97)[C@H](O)C[C@@]8(C)[C@]6(C)CC[C@H]5C4(C)C)[C@@H](OC4OC(CO)[C@@H](O)[C@@H](O)[C@@H]4O)[C@@H]3O)[C@H]2OC2OC[C@@H](O)[C@@H](O)[C@@H]2O)[C@@H](O)[C@@H](O)[C@H]1O` (stereo partly specified): the growth in test [1] is -62.7% (active); in [2], -40% (active); in [3], -78.2% (active); in [4], -81% (active); in test [5] it was -65.2% (active); in test [6], -39.3% (active). Further, the growth is -72.4% (active) in test [7]; -67.7% (active) in test [8]; -80.9% (active) in test [9]; -74.5% (active) in test [10]; -79.7% (active) in test [11]; -70.6% (active) in [12]. Besides, the growth is -72.2% (active) in [13]; -92% (active) in test [14]; -65.9% (active) in [15]; -92.3% (active) in test [16]; -80.5% (active) in test [17]; -76.2% (active) in test [18]. For the same compound, in test [19], the growth is -80.7% (active).

On to `C=CCn1c(SCC(=O)Nc2cccc(C(=O)/C=C/c3ccc(OC)c(OC)c3)c2)nc2ccccc2c1=O`, for which the growth in test [1] is 93.2%; in [2] it was 83.7%; in test [3], 87.8%; in test [4], 103%; in [5] it was 91.7%; in test [6], 84.6%. For the same compound, the growth in test [7] is 83.6%; in test [8] it was 89.1%; in test [9], 100%; in [10], 116%; in [11], 95.2%; in test [12], 84.7%. For the same compound, the growth in [13] is 89.7%; in test [14] it was 87.9%; in [15] it was 89.1%; in test [16], 104%; in [17], 90.3%; in test [18], 108%. In [19], the growth is 114%.

With `COc1ccc(/C(C)=C(\c2ccc(Cl)cc2)c2ccc(OCCN)cc2)cc1`, the growth in test [1] is 82.2%; in [2], 92%; in test [3], 79.3%; in [4], 106%; in test [5], 60.8%; in [6], 61.6%. The growth in test [7] is 102%; in test [8] it was 88.9%; in test [9] it was 81.7%; in test [10], 32.6%; in [11], 87.2%; in test [12] it was 83%. Further, the growth in test [13] was 67.1%; in test [14], 68.3%; in [15], 89.4%; in [16], 103%; in test [17], 90%; in [18] it was 94.7%. Moreover, the growth in [19] is 81.4%.

As to `COc1cnc2c(c1)C(=O)c1c-2n(CCCNCC2CC2)c(=O)c2cc(F)ccc12`, the growth was -44.5% (active) in test [1]; -14.1% (active) in [2]; -1.44% (active) in test [3]; -31.6% (active) in [4]; -66.6% (active) in test [5]; -5.96% (active) in test [6]. Besides, the growth in test [7] was -55.3% (active); in test [8] it was -61.9% (active); in test [9], -32.4% (active); in [10] it was -45.8% (active); in [11], 4.61% (active); in test [12], -12.2% (active). The growth is -25.2% (active) in test [13]; -47.5% (active) in test [14]; 14.6% in test [15]; -7.51% (active) in [16]; -65.6% (active) in test [17]; 15% in test [19].

Take `Clc1ccccc1/C=C/c1nn2c(-c3ccncc3)nnc2s1`: the growth is 99% in [1]; 91% in [2]; 100% in test [3]; 108% in test [4]; 102% in [5]; 103% in test [6]. The growth in [7] is 101%; in [8], 106%; in test [9], 96.9%; in test [10], 115%; in [11], 103%; in [12], 100%. Also, the growth in [13] is 101%; in test [14], 109%; in test [15], 98.7%; in [16] it was 98%; in test [17] it was 98.3%; in [18] it was 121%. In addition, the growth in [19] was 85.7%.

Turning to `O=C1c2c(c3c4ccc(Br)cc4oc3c3[nH]c4ccccc4c23)C(=O)N1CCO`, the growth was 46.3% in test [1]; 33.3% in test [2]; 68.1% in test [3]; 12.2% in [4]; 3.9% (active) in [5]; 62.3% in [6]. The growth in test [7] was 43.8%; in test [8] it was 48.7%; in test [9], 30.9%; in test [10] it was 52.4%; in test [11] it was 35%; in test [12] it was 65.4%. Besides, the growth in test [13] was 65.1%; in test [14], 57.1%; in [15] it was 49.2%; in test [16] it was 20.8%; in [17], 17.1%; in test [19] it was 29.8%.

Take `C=CCn1c(SCC(=O)Nc2cccc(C(=O)/C=C/c3ccc(Br)cc3)c2)nc2ccccc2c1=O`: the growth is 85.1% in [1]; 94.1% in test [2]; 86.6% in [3]; 96.8% in test [4]; 94.9% in test [5]; 78.4% in test [6]. The growth in test [7] was 75.3%; in test [8], 86.4%; in test [9] it was 97.7%; in test [10], 111%; in test [11] it was 95.7%; in test [12], 72.7%. For the same compound, the growth was 81.2% in test [13]; 71.1% in test [14]; 90.3% in test [15]; 91.4% in test [16]; 66.6% in [17]; 105% in test [18]. Further, in [19], the growth is 85.4%.
